Assay results as given in PubChem BioAssay.
Active and inactive are the calls of the source.

Experiments:
[1] = A549 cell viability effects, profiling panel, calcein-AM fluorescence, 48 h, basal (AID 1162); conditions: higher = more signal
[2] = adipocyte viability effects, profiling panel, cell-based, 3T3-L1 adipocytes, calcein-AM fluorescence, 48 h, basal (AID 1163); conditions: 3T3-L1 adipocytes viability, higher = more signal
[3] = HepG2 cell viability effects, profiling panel, calcein-AM fluorescence, 48 h, basal (AID 1164); conditions: higher = more signal
[4] = MM1S cell viability effects, profiling panel, calcein-AM fluorescence, 48 h, basal (AID 1165); conditions: higher = more signal;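 also: viability of MM1S multiple myeloma cells under basal unstimulated conditions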
[5] = basal RPMI8226 viability, no added stimulus, profiling panel, cell-based, calcein-AM fluorescence, 48 h, PK04 Diversity Set (AID 1166); conditions: RPMI8226 myeloma viability, higher = more signal;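 also: cells grown under basal conditions without added stimulus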
[6] = basal HepG2 mitochondrial membrane potential changes, profiling panel, cell-based, JC-1 fluorescence, 24 h, 100 nL compound (AID 1167); conditions: higher = more signal
[7] = basal 3T3-L1 adipocyte mitochondrial potential changes, profiling panel, cell-based, JC-1 fluorescence, 3T3-L1 adipocytes, 24 h, 100 nL compound (AID 1168); conditions: JC-1 mitochondrial fluorescence, higher = more signal, called active from +8 up or from −8 down
[8] = basal RPMI8226 mitochondrial membrane potential changes, profiling panel, cell-based, JC-1 fluorescence, 24 h, 100 nL compound (AID 1169); conditions: RPMI8226 myeloma, JC-1 mitochondrial potential fluorescence, higher = more signal
[9] = basal MM1S mitochondrial membrane potential changes, profiling panel, cell-based, JC-1 fluorescence, 24 h, 100 nL compound (AID 1170); conditions: higher = more signal
[10] = A549 lung cancer cell viability effects, profiling panel, resazurin fluorescence, 24 h, PK04 Diversity Set (AID 1171); conditions: higher = more signal, called active from +8 up or from −8 down
Also: test concentration not given here.

SMILES	z-score [1]	z-score [2]	z-score [3]	z-score [4]	z-score [5]	z-score [6]	z-score [7]	z-score [8]	z-score [9]	z-score [10]
C=C[C@@H](COC(C)=O)N(Cc1ccccc1[N+](=O)[O-])S(=O)(=O)c1ccc(Br)cc1	1.8	0.425	-0.491	-0.531	0.0618	-0.464	-0.34 (inactive)	-0.872	-0.189	-1.61 (inactive)
CC(=O)C1=CCC(c2ccccc2)N(S(=O)(=O)c2ccc(C)cc2)C1 (stereo not given)	-0.346	0.0159	-0.727	-0.0171	-1.08	-0.602	-1.35 (inactive)	0.697	0.329	0.183 (inactive)
Cc1ccc(S[C@]2(C(=O)NCC(C)C)CC(=O)N(Cc3ccccc3Cl)[C@@H]2c2ccc(CO)cc2)cc1	1.63	0.114	-0.45	-0.226	0.845	-0.595	-0.254 (inactive)	-0.492	0.767	-0.0989 (inactive)
COC(=O)c1ccc(C23CC2(C(NP(=O)(c2ccccc2)c2ccccc2)c2ccccc2)C3)cc1 (stereo not given)	0.766	0.406	1.48	-2.06	-3.34	3.7	0.711 (inactive)	-0.369	-1.45	-0.416 (inactive)
CC1=C2[C@@H](CCc3ccccc3)OB(O)C[C@@H]2n2c(=O)n(-c3ccccc3)c(=O)n2C1	0.328	-0.448	-0.335	0.271	-1.14	-2.01	0.553 (inactive)	0.146	-0.126	-0.699 (inactive)
CCCCCCCCCCC(O)C1C=CC2C(=O)N(Cc3ccccc3)C(=O)C2N1n1cnnc1 (stereo not given)	-0.509	0.381	-0.324	-0.514	-0.921	0.015	-1.51 (inactive)	-0.0408	-0.979	-0.929 (inactive)
[N-]=[N+]=NCc1ccccc1C[C@@]1(C(=O)NCC(O)CO)N=C(c2ccc(OCCCO)cc2)O[C@@H]1c1ccccc1CN=[N+]=[N-] (stereo not given in full)	-1.05	0.208	-0.0726	-1.4	-2.2	-0.382	-1.04 (inactive)	-0.762	-0.737	-0.2 (inactive)
COCCOC(=O)N1C(=O)[C@@]2(c3ccccc31)[C@H](c1ccc(O)cc1)N1[C@H](c3ccccc3)[C@H](c3ccccc3)OC(=O)[C@H]1[C@@H]2C(=O)N1CCc2cc(OC)c(OC)cc2C1	0.823	0.748	2.31	0.448	-0.368	0.893	2.9 (inactive)	0.228	0.296	-0.275 (inactive)
CCCN1C(=O)[C@]2(COC(c3ccc(OCCCO)cc3)=N2)Cc2ccccc21	-0.78	0.585	0.302	-1.6	-0.688	-0.0681	-0.919 (inactive)	0.391	0.148	0.212 (inactive)
COC(=O)C(CC#Cc1ccc2c(c1)[C@]1(C(=O)N2)[C@H](c2ccc(OCCO)cc2)N2[C@H](c3ccccc3)[C@H](c3ccccc3)OC(=O)[C@H]2[C@@H]1C(=O)NC[C@H](O)c1ccccc1)C(=O)OC	0.876	1.04	1.31	-1.67	-1.2	-1.13	0.833 (inactive)	-1.29	-1.35	0.795 (inactive)
NC(=O)NCC#Cc1ccc2c(c1)[C@]1(C(=O)N2)[C@H](C(=O)N2CCCCCCC2)[C@H]2C(=O)O[C@H](c3ccccc3)[C@H](c3ccccc3)N2[C@@H]1c1ccc(OCCO)cc1	-0.0962	-0.15	-1.09	-0.682	-0.365	-1.79	-2.9 (inactive)	-0.165	-0.781	-0.316 (inactive)
Cc1ccc(S[C@]2(C(=O)NCc3ccccc3)CC(=O)N(Cc3ccccc3)[C@@H]2c2ccc(CO)cc2)cc1	0.778	0.147	0.0772	-0.195	-0.615	-0.452	0.645 (inactive)	0.0195	-0.172	-0.114 (inactive)
COCCOC(=O)N1C(=O)[C@@]2(c3cc(C#CCNC(N)=O)ccc31)[C@H](c1ccc(O)cc1)N1[C@H](c3ccccc3)[C@H](c3ccccc3)OC(=O)[C@H]1[C@@H]2C(=O)NC[C@H](O)c1ccccc1	-0.276	-0.202	0.108	0.208	-0.197	-1.48	-0.563 (inactive)	0.326	-0.0292	-0.803 (inactive)
CN1CCC(CCCO)=CC1c1ccc(CN2CCCC2)cc1 (stereo not given)	-0.701	0.143	-0.86	-0.52	0.559	0.217	-0.0668 (inactive)	-0.714	0.00742	0.819 (inactive)
COC(=O)[C@@]1(Cc2ccc(OC)cc2)[C@H]2c3cc(C(=O)N(C)C)n(Cc4c(OC)[nH]cc(C)c4=O)c3C[C@H]2CN1C(=O)c1ccccc1	0.249	-0.0161	1.17	0.685	1.13	1.95	0.274 (inactive)	-0.213	-1.65	-1.52 (inactive)
O=C1C2C=CC(C(O)c3ccc(-c4ccccc4)s3)N(n3cnnc3)C2C(=O)N1Cc1ccccc1 (stereo not given)	-0.787	-0.293	-0.638	-0.593	-1.87	-0.666	-0.878 (inactive)	-0.128	0.871	-1 (inactive)

SMILES	z-score [1]	z-score [2]	z-score [3]	z-score [4]	z-score [5]	z-score [6]	z-score [7]	z-score [8]	z-score [9]	z-score [10]
COc1ccc(C(O)C2C=CC3C(=O)N(C)C(=O)C3N2Nc2ccccc2)cc1OCc1ccccc1 (stereo not given)	-0.433	-0.621	-0.269	-0.23	-0.427	-1.7	-0.989 (inactive)	0.324	0.0666	1.88 (inactive)
Cc1ccc(S[C@]2(C(=O)NCc3ccccc3)CC(=O)N(Cc3ccccc3Cl)[C@@H]2c2ccc(CO)cc2I)cc1	0.34	1.13	-0.0653	-1.73	-1.65	-0.44	0.376 (inactive)	-0.0557	-2.15	1.6 (inactive)
COc1ccc(C#Cc2ccc3c(c2)[C@]2(C(=O)N3)[C@H](C(=O)NC[C@H](O)c3ccccc3)[C@H]3C(=O)O[C@H](c4ccccc4)[C@H](c4ccccc4)N3[C@@H]2c2ccc(OCCO)cc2)cc1	0.415	1.17	-0.425	-1.82	-1.07	-1.51	2.53 (inactive)	-1.04	-0.733	-0.171 (inactive)
O=C1C[C@]2(c3ccc([N+](=O)[O-])cc3)C(=O)N(CC(F)(F)F)c3cc(CO)ccc3[C@H]2N1CC12CC3CC(CC(C3)C1)C2	0.831	-0.425	0.655	0.489	0.0342	0.91	-1.2 (inactive)	0.308	-0.964	-0.399 (inactive)
C[C@]1(C(=O)NCc2ccccc2)c2ccccc2C(=O)N(Cc2cc(F)cc(C(F)(F)F)c2)[C@H]1c1ccc(CO)cc1	0.179	-0.628	1.11	0.304	0.411	2.16	0.41 (inactive)	0.714	-0.765	-0.375 (inactive)
O=C(CS)NCCCCCCNC(=O)[C@H]1C[C@H]2C(=O)N3CCC[C@H]3C(=O)N2[C@H]1c1cccc(OCCO)c1	-0.464	-0.966	-0.0465	-0.939	0.529	-0.971	-0.955 (inactive)	-0.127	-0.285	0.388 (inactive)
O=C1OCCC=C[C@H]2OC34C=CCN(c5ccc6ccccc6c5)C(=O)[C@H]3N(CCCCCO)C(=O)[C@@H]4C12 (stereo not given in full)	0.32	-0.691	1.84	1.35	0.0492	1.53	-0.279 (inactive)	-0.0802	-0.0576	0.384 (inactive)
CCOC(=O)C[C@H]1[C@H](OC(=O)c2ccc(-c3ccccc3)cc2)[C@@H](NC(=O)c2ccc3ccccc3c2)c2cc(OCCCO)ccc2N1C(=O)Cc1ccc(OC)cc1	0.0289	0.965	0.0837	-0.379	0.0182	2.96	-0.000915 (inactive)	0.462	0.189	0.24 (inactive)
C=CC[C@@H](OC(=O)Nc1ccc(OC)cc1)c1ccc(O)c2ccccc12	-0.28	0.316	-2	-2.96	-4.3	-3.28	-1.55 (inactive)	-0.992	-2.18	-0.67 (inactive)
COCCOC(=O)N1C(=O)[C@@]2(c3cc(C#CC4=CCCCC4)ccc31)[C@H](C(=O)N1CCc3cc(OC)c(OC)cc3C1)[C@H]1C(=O)O[C@H](c3ccccc3)[C@H](c3ccccc3)N1[C@@H]2c1ccccc1OCCO	0.145	0.299	0.274	-1.37	-1.06	0.0701	2.17 (inactive)	-0.701	-0.72	0.267 (inactive)
COCCOC(=O)N1C(=O)[C@@]2(c3ccccc31)[C@H](C(=O)NC[C@H](O)c1ccccc1)[C@H]1C(=O)O[C@H](c3ccccc3)[C@H](c3ccccc3)N1[C@@H]2c1ccc(OCCO)cc1	-0.656	1.13	-0.655	-0.233	-0.773	0.546	0.843 (inactive)	-0.598	-0.295	0.377 (inactive)
COc1ccc([Si](C)(C)[C@H]2[C@H](CCn3cc([C@H](O)c4ccccc4)nn3)O[C@@]3(C(=O)N(Cc4cccc(N5CCC5=O)c4)c4ccccc43)[C@@H]2C)cc1	0.692	1.3	1.57	0.739	-1.32	0.906	-0.336 (inactive)	-1.15	-0.948	-0.323 (inactive)
CCC[C@@H]1C=C(C(=O)O)[C@H](c2ccc(C)cc2)N1S(=O)(=O)c1ccc(C)cc1	-0.85	0.216	-0.522	-0.0213	0.101	-0.584	-0.119 (inactive)	-0.131	-0.166	-0.112 (inactive)
Cc1ccc([C@H]2C(C(=O)O)=C[C@@H](C)N2S(=O)(=O)c2ccc(C)cc2)cc1	-0.464	0.644	-0.173	-1.35	-0.808	-1.15	-0.642 (inactive)	-0.187	0.249	-0.16 (inactive)
COc1ccc(C(O)C2C=CC3C(=O)N(c4ccccc4)C(=O)C3N2Nc2ccc([N+](=O)[O-])cc2)cc1OCc1ccccc1 (stereo not given)	-0.805	-0.64	-1.09	0.324	-0.378	-0.608	-1.46 (inactive)	-0.215	-0.693	0.317 (inactive)
